These results are taken from PubChem BioAssay.

The structures appear in SMILES notation. For part of these data: Potency and affinity values are given separately. Active and inactive are the calls of the source.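 Rule for the calls, unless noted: active = dose curve with midpoint inside tested range, moderate steepness, plateau gap beyond fit error, low compound glow and bead-link interference; inactive = the rest.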

Experiment [1] concerns the target Cell division control protein 42 homolog (Homo sapiens) (UniProt P60953). In words: activated mutant Cdc42 GTP-binding inhibitors, dose response, biochemical, multiplex bead flow cytometry, Bodipy-FL-GTP (AID 1333;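 active = fitted half-maximal concentration within the tested dose range, moderate curve steepness, a statistically real signal drop, and little compound fluorescence or tag-binding interference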). (In flow cytometry, cells or beads pass a laser one at a time.)
The target is the same in experiment [2]. In words: wildtype Cdc42 GTP-binding inhibitors, dose response, biochemical, multiplex bead flow cytometry, Bodipy-FL-GTP (AID 1334;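 active = fitted half-maximal concentration within the tested range, moderate curve steepness, significant signal drop, and little compound fluorescence or bead-linkage interference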). The conditions noted are these: bead-based flow cytometry, Bodipy-FL-GTP binding to GST-Cdc42; at 100 µM (top of the series) unless noted.
The target in experiment [3] is GTPase HRas (Homo sapiens) (UniProt P01112). Kind of experiment: inhibitors of GTP binding to wildtype Ras, dose response, biochemical, multiplex bead flow cytometry (AID 1335;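 active = fitted half-maximal concentration within 10 nM to 100 µM, steepness 0.5 to 2, significant signal drop, low assay interference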). The conditions noted are these: bead-based flow cytometry, Bodipy-GTP binding to GST-Ras; at 100 µM (top of the series) unless noted.
The subject of experiment [4] is Ras-related protein Rab-7a (dog), GTP binding. Kind of experiment: Rab7 GTP binding inhibitors, potency, dose response, biochemical, wildtype, multiplex bead flow cytometry (AID 1336; call rule not given here).
Experiment [5] deals with Ras-related C3 botulinum toxin substrate 1 (Homo sapiens) (UniProt P63000). In words: wildtype Rac1 GTP binding inhibitors, dose response, biochemical, multiplex bead flow cytometry (AID 1340). The conditions noted are these: GST-Rac1 beads, Bodipy-FL-GTP binding; at 100 µM (top of the series) unless noted.
For experiment [6], the target named is GTPase HRas (Homo sapiens) (UniProt P01112). In words: activated Ras mutant GTP binding inhibitors, dose response, biochemical, multiplex bead flow cytometry (AID 1341;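 active = dose-response curve with midpoint inside the tested range, moderate steepness, significant amplitude and little compound fluorescence or bead-attachment interference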;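 note: GST-tagged constitutively activated Ras mutant immobilized on beads and multiplexed with other GTPases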).

Chain of GTPase HRas (Homo sapiens) (P01112 whole entry, looked up): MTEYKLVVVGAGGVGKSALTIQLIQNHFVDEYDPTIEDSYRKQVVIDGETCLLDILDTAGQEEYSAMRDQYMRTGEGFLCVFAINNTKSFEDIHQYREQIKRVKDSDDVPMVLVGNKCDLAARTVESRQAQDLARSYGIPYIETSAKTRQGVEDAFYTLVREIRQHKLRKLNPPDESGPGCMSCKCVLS
Chain of Cell division control protein 42 homolog (Homo sapiens) (P60953 whole entry, looked up): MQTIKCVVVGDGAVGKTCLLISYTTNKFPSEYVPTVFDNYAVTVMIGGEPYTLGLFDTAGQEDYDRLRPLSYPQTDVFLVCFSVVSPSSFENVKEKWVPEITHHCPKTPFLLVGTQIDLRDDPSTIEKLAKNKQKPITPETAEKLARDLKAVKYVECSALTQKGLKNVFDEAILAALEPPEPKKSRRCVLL

On to `O=C(O)c1cccnc1SCc1ccc([N+](=O)[O-])cc1`, for which the result in experiment [1], in experiment [4] and in experiment [6] was inactive. Besides, the fluorescence, percent of control (lower = inhibition) in experiment [2] was 71.2%. The GTP binding, percent of control in experiment [3] was found to be 92%. Besides, the GTP binding signal, raw median fluorescence (lower = inhibition) (MCF (arbitrary fluorescence units)) in experiment [5] came to 45.6.

Turning to `COc1ccc(CN2C(=O)/C(=C/c3ccc(-c4ccc(Cl)c(C(=O)O)c4)o3)SC2=S)cc1`, the compound was called inactive in experiment [1], in experiment [4] and in experiment [6]. The fluorescence, percent of control (lower = inhibition) in experiment [2] stood at 32.2%. Also, the GTP binding, percent of control in experiment [3] was 56%. In experiment [5], this compound registered a GTP binding signal, raw median fluorescence (lower = inhibition) (MCF (arbitrary fluorescence units)) of 142.

Regarding `O=C(N/N=C/c1ccc(-c2ccccc2[N+](=O)[O-])o1)c1cncc(Br)c1`, the outcome in experiment [1], in experiment [4] and in experiment [6] was inactive. For the same compound, in experiment [2], the fluorescence, percent of control (lower = inhibition) is 44.2%. Also, the GTP binding, percent of control in experiment [3] came to 55.2%. In experiment [5], this compound displayed a GTP binding signal, raw median fluorescence (lower = inhibition) (MCF (arbitrary fluorescence units)) of 150.

For the compound `COc1cc(C)c2c(c1C=O)Oc1c(c(C)c(O)c3c1C(O)OC3=O)OC2=O` (stereo not given), the outcome in experiment [1], in experiment [4] and in experiment [6] was inactive. The fluorescence, percent of control (lower = inhibition) in experiment [2] is 54.3%. Moreover, in experiment [3], the GTP binding, percent of control came to 102%. The GTP binding signal, raw median fluorescence (lower = inhibition) (MCF (arbitrary fluorescence units)) in experiment [5] amounted to 135.

Regarding `N#Cc1c(=O)c2nc(NCc3ccccc3)ncc2n2ccccc12`, the result in experiment [1], in experiment [4] and in experiment [6] was inactive. In addition, in experiment [2], the fluorescence, percent of control (lower = inhibition) was determined as 41.3%. For the same compound, the GTP binding, percent of control in experiment [3] was 48.1%. This compound registered a GTP binding signal, raw median fluorescence (lower = inhibition) (MCF (arbitrary fluorescence units)) in experiment [5] of 0.

For `CCC1CCCCN1S(=O)(=O)c1ccc(NC(=O)CSc2ncccc2C(=O)O)cc1` (stereo not given), the outcome in experiment [1], in experiment [4] and in experiment [6] was inactive. Moreover, the fluorescence, percent of control (lower = inhibition) in experiment [2] is 43.1%. The compound also came in with a GTP binding, percent of control in experiment [3] of 57.5%. In experiment [5], this compound showed a GTP binding signal, raw median fluorescence (lower = inhibition) (MCF (arbitrary fluorescence units)) of 109.

With `CCOC(=O)c1cc(C(=O)OCC)c2ccccn2c1=O`, the call in experiment [1], in experiment [4] and in experiment [6] was inactive. Also, the fluorescence, percent of control (lower = inhibition) in experiment [2] turned out to be 42.1%. In experiment [3], this compound returned a GTP binding, percent of control of 87.2%. Also, in experiment [5], the GTP binding signal, raw median fluorescence (lower = inhibition) (MCF (arbitrary fluorescence units)) is 246.

In the case of `CCc1ccccc1NC(=O)N1C2CCCC1CC(NC(C)=O)C2` (stereo not given), the compound was classed as inactive in experiment [1], in experiment [4] and in experiment [6]. For the same compound, the fluorescence, percent of control (lower = inhibition) in experiment [2] was 102%. In experiment [3], this compound gave a GTP binding, percent of control of 152%. Moreover, in experiment [5], the GTP binding signal, raw median fluorescence (lower = inhibition) (MCF (arbitrary fluorescence units)) is 191.

With `N#C/C(=C\c1cccnc1)c1nc2ccccc2[nH]1`, the call in experiment [1], in experiment [4] and in experiment [6] was inactive. In addition, the fluorescence, percent of control (lower = inhibition) in experiment [2] was 32.6%. In experiment [3], this compound returned a GTP binding, percent of control of 82.7%. In experiment [5], this compound came in with a GTP binding signal, raw median fluorescence (lower = inhibition) (MCF (arbitrary fluorescence units)) of 251.

On to `Cc1cc(C)n2nc(C(=O)N3CCCC(CNS(=O)(=O)c4cccs4)C3)cc2n1` (stereo not given), for which the outcome in experiment [1], in experiment [4] and in experiment [6] was inactive. The fluorescence, percent of control (lower = inhibition) in experiment [2] was 37.1%. In experiment [3], this compound showed a GTP binding, percent of control of 85.6%. This compound returned a GTP binding signal, raw median fluorescence (lower = inhibition) (MCF (arbitrary fluorescence units)) in experiment [5] of 284.

Consider `O=[N+]([O-])c1cc(Br)c(O)c(C=Nc2ccc(N3CCOCC3)cc2)c1`, for which the result in experiment [1], in experiment [4] and in experiment [6] was inactive. Further, the fluorescence, percent of control (lower = inhibition) in experiment [2] amounted to 30.7%. Further, the GTP binding, percent of control in experiment [3] came out at 79.8%. For the same compound, the GTP binding signal, raw median fluorescence (lower = inhibition) (MCF (arbitrary fluorescence units)) in experiment [5] worked out at 218.

As to `Fc1cccc(Nc2ncnc3[nH]ncc23)c1`, the compound was called inactive in experiment [1], in experiment [4] and in experiment [6]. Besides, the fluorescence, percent of control (lower = inhibition) in experiment [2] stood at 30.9%. Further, the GTP binding, percent of control in experiment [3] is 72.3%. In experiment [5], this compound yielded a GTP binding signal, raw median fluorescence (lower = inhibition) (MCF (arbitrary fluorescence units)) of 177.

On to `Cc1nc(N/N=C/c2ccc(O)cc2)c2cnn(-c3ccccc3)c2n1`, for which the outcome in experiment [1], in experiment [4] and in experiment [6] was inactive. In addition, the fluorescence, percent of control (lower = inhibition) in experiment [2] is 30.2%. Besides, the GTP binding, percent of control in experiment [3] amounted to 73.5%. The GTP binding signal, raw median fluorescence (lower = inhibition) (MCF (arbitrary fluorescence units)) in experiment [5] is 191.

Consider `O=C(O)c1cccc(NCc2ccccc2)c1`, for which the compound was classed as inactive in experiment [1], in experiment [4] and in experiment [6]. In addition, in experiment [2], the fluorescence, percent of control (lower = inhibition) was found to be 65.9%. In experiment [3], this compound registered a GTP binding, percent of control of 86.9%. Moreover, in experiment [5], the GTP binding signal, raw median fluorescence (lower = inhibition) (MCF (arbitrary fluorescence units)) came to 38.8.

In the case of `NC1=NC(=O)/C(=C/c2cn(CCC(=O)O)nc2-c2ccc(Cl)cc2)S1`, the outcome in experiment [1], in experiment [4] and in experiment [6] was inactive. In addition, the fluorescence, percent of control (lower = inhibition) in experiment [2] stood at 18.2%. In experiment [3], this compound yielded a GTP binding, percent of control of 42.4%. For the same compound, the GTP binding signal, raw median fluorescence (lower = inhibition) (MCF (arbitrary fluorescence units)) in experiment [5] was found to be 65.5.
